Source: PubChem
Rows were chosen to be rich in hits. Some 16% of all compounds tested hit in one or more screens of this group.
miR-21 act: qHTS Assay for Modulators of miRNAs and/orActivators of miR-21; Potency, µM (top dose mostly 38.3 µM), hits mostly activators; HeLa miR-21 FLuc reporter, luciferase, 48 h; 340,000 tested, under 10 active;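 also: miR-21 action dims this reporter so a rising signal means less miR-21 action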
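HeLa cells endogenously expressing miR-21, stably carrying CMV-driven firefly luciferase with a downstream miR-21 binding site, 2000 cells/well. Titrations up to approximately 40 uM, 48 hours; luciferase luminescence read.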
DT40 TDP1 no CPT: qHTS for Inhibitors of human tyrosyl-DNA phosphodiesterase 1 (TDP1): qHTS in cells in absence of CPT. actives 15% (n = 420,000). DT40 Tdp1-/- hTDP1 cells, no CPT, ATP luminescence, 48 h. Potency, µM (highest dose often 46.2 µM), usual class: inhibitors; also: nearly all actives have a fitted effect of over 55% in size
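DT40 Tdp1-/-;hTDP1 cells, no CPT (DMSO vehicle only), 400 cells/well; compounds pin-transferred; ≥48 hr, 37 °C; CellTiter-Glo 30 min RT dark, luminescence read.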
uPA surface inh: qHTS for Inhibitors of Cell Surface uPA Generation. cell surface uPA generation assay, qHTS. actives 0.31% (n = 330,000). Potency, µM (titrated, usually from 38.3 µM), usual class: inhibitors. AID 540303, 2011; active = well fitted inhibition curve with a large enough effect; inconclusive = small, poorly fitted or top-dose-only effect; inactive = no such curve, though single readings can be large or run the other way; tested in mouse RAW 264.7 cells; also: nearly all actives have a fitted effect of over 55% in size
TDP1 cell CPT: qHTS for Inhibitors of human tyrosyl-DNA phosphodiesterase 1 (TDP1): qHTS in cells in presence of CPT; chicken DT40 Tdp1-/-;hTDP1 cells + 20 nM CPT, ATP luminescence, 48 h; Potency, µM (titrated, usually from 46.2 µM), most hits filed as inhibitors; actives 12% (n = 420,000); also: nearly all actives have a fitted effect of over 55% in size
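Chicken DT40 Tdp1-/- cells stably complemented with human TDP1 were seeded at 400 cells/well in medium containing 20 nM camptothecin, exposed to pin-transferred compounds, and grown at 37 °C for at least 48 hr. Viability was read as ATP luminescence.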
TDP1 block: qHTS Assay for Inhibitors of Tyrosyl-DNA Phosphodiesterase (TDP1). AID 485290, 2010. Tyrosyl-DNA phosphodiesterase 1 (Homo sapiens), Q9NUW8. Potency, µM (titrated, usually from 130 µM), actives largely listed as inhibitors. actives 0.28% (n = 350,000). recombinant TDP1, AlphaScreen DNA substrate cleavage; also: nearly all actives have a fitted effect of over 40% in size
Target sequence (Q9NUW8 whole entry, looked up): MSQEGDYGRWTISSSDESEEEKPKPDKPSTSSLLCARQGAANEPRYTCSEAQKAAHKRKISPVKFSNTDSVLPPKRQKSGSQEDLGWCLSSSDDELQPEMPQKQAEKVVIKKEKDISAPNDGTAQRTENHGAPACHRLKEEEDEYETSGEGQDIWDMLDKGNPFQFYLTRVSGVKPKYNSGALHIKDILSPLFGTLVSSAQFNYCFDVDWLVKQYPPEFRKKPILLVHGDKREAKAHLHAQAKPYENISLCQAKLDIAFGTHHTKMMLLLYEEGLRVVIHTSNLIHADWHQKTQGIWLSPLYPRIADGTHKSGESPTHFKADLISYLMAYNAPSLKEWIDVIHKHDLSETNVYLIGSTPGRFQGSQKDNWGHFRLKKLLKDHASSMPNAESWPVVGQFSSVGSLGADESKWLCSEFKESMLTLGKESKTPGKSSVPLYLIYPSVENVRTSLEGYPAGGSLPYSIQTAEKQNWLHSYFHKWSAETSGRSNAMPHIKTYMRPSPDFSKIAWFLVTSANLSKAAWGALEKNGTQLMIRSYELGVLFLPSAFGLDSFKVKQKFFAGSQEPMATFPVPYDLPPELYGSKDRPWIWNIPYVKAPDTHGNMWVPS
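Enzyme-compound mixtures sat 15 min at room temperature, followed by a 5 min reaction with 15 nM final substrate and 10 min with AlphaScreen beads. Recombinant human Tdp1 was used at 1 nM final.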
Numbers stand for hits; . = inactive; ? = inconclusive; / = no result given. Unless noted, calls follow the shape of the dose curve; as a rule, active = well fitted curve in the direction sought with a large enough effect; inconclusive = small, poorly fitted or top-dose-only effect, or another doubt; inactive = no such curve, though single readings can be large; an effect the other way counts as inactive or inconclusive.

SMILES	miR-21 act	DT40 TDP1 no CPT	uPA surface inh	TDP1 cell CPT	TDP1 block
CCOc1cc(/C=N/O)ccc1OCC(=O)Nc1cccc(C)c1	.	?	.	?	.
NC(=O)C1CC(=O)N(c2ccc(OCc3ccc(Cl)c(Cl)c3)cc2)C1 (configuration not stated)	/	?	/	23.1µM	/
CCc1ccc([C@@H]2CC=C(C(=O)O)[C@H](c3ccc(Cl)cc3)N2S(=O)(=O)c2ccc(C)cc2)cc1	/	.	.	.	.
CCCCN1C2CCCC1CC(NC(=O)c1cccc(Cl)c1)C2 (configuration not stated)	.	23.1µM	.	?	/
COc1cc2c(cc1OC)C(c1cccs1)N(C(=O)c1cccc(S(=O)(=O)N(C)C)c1)CC2 (configuration not stated)	.	?	.	23µM	.
CC(=O)Nc1ccc(O)c(-c2nc3ccccc3s2)c1	.	?	.	.	.
Cc1ccc(N(CC(=O)NC2CCCCC2)C(=O)c2ccc(C)s2)cc1	.	?	.	.	.
CCSc1ccc(-c2cc(NC=O)c3ncc(-c4cccc(C(=O)NCCN(C)C)c4)n3c2)cc1	/	3.26µM	/	4.61µM	/
CCCCCCn1c(=O)n2n(c1=O)[C@@H]1CN(S(=O)(=O)c3ccc(C)cc3)C[C@]1(O)[C@@H](OC(=O)Nc1c(C)noc1C)C2	/	29µM	/	?	/
O=c1oc2ccccc2c(NC2CCCCC2)c1NS(=O)(=O)c1ccc(F)c(Cl)c1	.	.	.	.	.
CC1SCCN1S(=O)(=O)c1ccc2ccccc2c1 (configuration not stated)	.	?	.	.	.
O=c1[nH]c(-c2ccccn2)nc(C(F)(F)F)c1Br	.	4.6µM	.	6.5µM	.
COc1cc2sc3ccc(C#Cc4ccccn4)cc3c(=O)c2cc1OC	/	?	.	.	/
Cc1nn(-c2ccc(Cl)cc2)c(Cl)c1/C=N/NC(=O)c1ccc(NS(=O)(=O)c2cccs2)cc1	/	18.4µM	.	18.4µM	/
CCc1ccc(O)c(N=Cc2ccccc2O)c1	.	.	?	?	.
COc1ccc(CC(=O)NC(C)C2COc3ccccc3O2)cc1OC (configuration not stated)	.	.	.	.	.
COc1cc(/C=C(\C#N)C(=O)NCC2CCCO2)ccc1OCCC(C)C (configuration not stated)	.	16µM	.	21µM	.
CN(C)c1ccc(C=C2c3ccccc3-c3ccccc32)cc1	/	22µM	/	?	/
CN(C(=O)COC(=O)c1cccc(Cl)c1)C1CCS(=O)(=O)C1 (configuration not stated)	/	.	.	.	.
CCOc1ccc(S(=O)(=O)Nc2ccc3c(c2)CCCN3C(=O)c2cccs2)cc1	.	.	/	?	.
COc1ccc(/C=C(\C#N)C(=O)NCC2CCCO2)cc1OC (configuration not stated)	.	.	.	.	.
CC1=Nc2ccccc2/C1=C/c1c(C)[nH]c2ccccc12	/	16µM	.	?	/
CC(C)NC(=O)Nc1ccc2c(c1)C(=O)N([C@H](C)CO)C[C@H](C)[C@@H](CN(C)C(=O)Nc1ccc3c(c1)OCO3)O2	/	.	.	.	.
Cc1ccc(O)c(C=Nc2cc(C)ccc2O)c1	.	5.2µM	.	5.8µM	.
CCc1ccc(NC(=O)COc2coc(CN3CCc4ccccc4C3)cc2=O)cc1	/	?	.	?	.
SMILES	miR-21 act	DT40 TDP1 no CPT	uPA surface inh	TDP1 cell CPT	TDP1 block
Cc1ccccc1-c1nnc(SCC(=O)Nc2cccnc2Cl)o1	/	16µM	.	13µM	.
C#CCOCCOCCOCCNc1nc(N2CCOCC2)nc(N2CCN(C(=O)[C@H](CCCCN)n3cc(CN)nn3)CC2)n1	/	.	.	.	.
CN1CCN(c2ccc(Cl)cc2NC(=O)c2ccc(S(=O)(=O)N(C)C)cc2)CC1	.	?	.	18µM	.
CC(C)N(Cc1ccc(F)cc1)C(=O)c1cc2ccccc2oc1=O	.	/	/	/	.
COc1ccccc1NC(=O)c1c(NCc2ccc(OC)c(OC)c2OC)sc2c1CCCC2	.	?	/	?	.
CCC1(C2CCN(Cc3ccoc3)CC2)NC(=O)N(CC2COc3ccccc3O2)C1=O (configuration not stated)	/	.	/	.	/
c1ccc(COc2ccc(OCCCN3CCCCC3)cc2)cc1	.	?	.	?	.
O=C(/C=C/c1cccs1)NC(=S)NNC(=O)c1ccccc1O	.	4.61µM	.	5.17µM	.
C=CCn1c(=O)c2c3c(sc2n2c(Nc4ccc(OC)cc4)nnc12)CCCC3	.	8.2µM	.	9.2µM	.
O=C(c1ccccc1)N1CCC(=O)N1c1ccccc1	.	.	.	.	.
COc1ccc(NC(=O)c2cc(-c3ccco3)nc3ccccc23)cn1	/	20.6µM	.	?	14.1µM
CCOc1cc(CN2CCN(S(=O)(=O)Cc3ccccc3)CC2)ccc1OC	.	23.1µM	.	.	.
OC(c1cc(Cl)cc(Cl)c1)c1ncc(-c2cccc(F)c2)[nH]1 (configuration not stated)	/	16.4µM	/	?	/
O=C(C/C=N/OCc1ccc(F)cc1Cl)c1cnc(-c2ccccc2)s1	.	?	.	.	.
CCc1cnc2c(c1SCc1c(F)cccc1Cl)c(=O)n(C)c(=O)n2C	.	26µM	/	15µM	.
CCOc1ccc(N(C(C)C(=O)Nc2ccc(OC)cc2)S(C)(=O)=O)cc1 (configuration not stated)	.	.	.	.	.
CCCn1c2ccccc2c2cnn(CC(=O)NC3CCN(Cc4ccccc4)CC3)c(=O)c21	.	?	.	16.4µM	.
COc1cccc(OCc2nc3ccccc3n2CCOc2ccc(C)cc2)c1	.	16µM	/	23µM	.
O=C(NC(=S)Nc1ccc(S(=O)(=O)N2CCCCC2)cc1)c1ccc(Cl)cc1	.	10.3µM	.	16.4µM	.
COc1cccc(CNC(=O)CSCc2cnn(-c3ccccc3)c2-n2cccc2)c1	.	?	.	?	.
CCc1nc2ccccc2c(C(=O)OCC(=O)Nc2ccc(S(=O)(=O)N3CCOCC3)cc2)c1C	.	?	.	14µM	.
COc1ccccc1C(=O)Nc1ccc(CN2CCCCC2)cc1	.	.	.	.	.
CCOc1ccc(CNC(=O)C(C)n2ccc3cc(S(=O)(=O)N4CCCC4)ccc32)cc1 (configuration not stated)	.	21µM	.	?	.
Cc1ccc(Nc2c(-c3ccc(N4CCOCC4)cc3)nc3cccc(C)n23)cc1	.	23.1µM	/	23.1µM	.
